# Test results reported in PubChem BioAssay AID1159580 (chemical genetic matrix, 2015).
# Where “and” joins values, the source holds several entries; their conditions need not be identical. Equal entries are not always repeated. Among all 5,500 compounds or so, about 2,000 (36%) were called active. Not shown: some 18% with an inconclusive outcome. Rule as the data show it: active = normalized growth mostly below about 0.91 (no sharp cut-off); inconclusive = no clear call, values can overlap the other calls; inactive = mostly above about 0.92. The list shows a part of the results.
# Test: chemical genetic growth profiling, strain panel (AID 1159580);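 also: tested at 20 µM; growth read once vehicle control cultures reached saturation at 30 °C; 1 = growth at the plate median or of vehicle wells; lower values mean less growth of the strain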
# Details: growth OD
# [1] = S. cerevisiae deletion strains, locus YAL013W, strain DEP1, stronger effect = lower value
# [2] = S. cerevisiae deletion strains, locus YBR229C, strain ROT2, stronger effect = lower value
# [3] = S. cerevisiae deletion strains, locus YCL061C, strain MRC1, stronger effect = lower value
# [4] = S. cerevisiae deletion strains, locus YDL101C, strain DUN1, stronger effect = lower value
# [5] = S. cerevisiae deletion strains, locus YDR150W, strain NUM1, stronger effect = lower value
# [6] = S. cerevisiae deletion strains, locus YEL061C, strain CIN8, stronger effect = lower value
# [7] = S. cerevisiae deletion strains, locus YGR078C, strain PAC10, stronger effect = lower value
# [8] = S. cerevisiae deletion strains, locus YHR030C, strain SLT2, stronger effect = lower value
# [9] = S. cerevisiae deletion strains, locus YHR087W, strain rtc3, stronger effect = lower value
# [10] = S. cerevisiae deletion strains, locus YJR043C, strain POL32, stronger effect = lower value
# [11] = S. cerevisiae deletion strains, locus YJR075W, strain HOC1, stronger effect = lower value
# [12] = S. cerevisiae deletion strains, locus YLR039C, strain RIC1, stronger effect = lower value
# [13] = S. cerevisiae deletion strains, locus YLR058C, strain SHM2 (second series), stronger effect = lower value
# [14] = S. cerevisiae deletion strains, locus YLR085C, strain ARP6, stronger effect = lower value
# [15] = S. cerevisiae deletion strains, locus YLR262C, strain YPT6, stronger effect = lower value
# [16] = S. cerevisiae deletion strains, locus YML094W, strain GIM5, stronger effect = lower value
# [17] = S. cerevisiae deletion strains, locus YMR219W, strain ESC1, stronger effect = lower value
# [18] = S. cerevisiae deletion strains, locus YMR263W, strain SAP30, stronger effect = lower value
# [19] = S. cerevisiae deletion strains, locus YMR307W, strain GAS1, stronger effect = lower value
# [20] = S. cerevisiae deletion strains, locus YNL153C, strain GIM3, stronger effect = lower value
# [21] = S. cerevisiae deletion strains, locus YNL298W, strain CLA4 (second series), stronger effect = lower value
# [22] = S. cerevisiae deletion strains, locus YNL322C, strain KRE1, stronger effect = lower value
# [23] = S. cerevisiae deletion strains, locus YNR030W, strain Alg12, stronger effect = lower value
# [24] = S. cerevisiae deletion strains, locus YOL006C, strain TOP1, stronger effect = lower value
# [25] = S. cerevisiae deletion strains, locus YPL055C, strain LGE1, stronger effect = lower value
# [26] = S. cerevisiae deletion strains, locus YPL241C, strain CIN2, stronger effect = lower value
# [27] = S. cerevisiae deletion strains, locus YPR135W, strain CTF4, stronger effect = lower value
smiles,measurement,setting,value
CCOC(=O)CSC(=S)NCc1ccc(C)cc1,normalized growth,[1],0.822 (active)
same,normalized growth,"S. cerevisiae deletion strains, locus YAR019C, strain CDC15, stronger effect = lower value",0.956 (inactive)
same,normalized growth,"S. cerevisiae deletion strains, locus YBL105C, strain PKC1, stronger effect = lower value",0.958 (inactive)
same,normalized growth,"S. cerevisiae deletion strains, locus YBR135W, strain CKS1, stronger effect = lower value",0.937 (inactive)
same,normalized growth,"S. cerevisiae deletion strains, locus YBR136W, strain MEC1, stronger effect = lower value",0.955 (inactive)
same,normalized growth,"S. cerevisiae deletion strains, locus YBR160W, strain CDC28, stronger effect = lower value",0.951 (inactive)
same,normalized growth,[2],0.866 (active)
same,normalized growth,[3],0.907 (active)
same,normalized growth,"S. cerevisiae deletion strains, locus YDL017W, strain CDC7, stronger effect = lower value",0.959 (inactive)
same,normalized growth,"S. cerevisiae deletion strains, locus YDL028C, strain MPS1, stronger effect = lower value",0.947 (inactive)
same,normalized growth,[4],0.947 (inactive) and 0.839 (active)
same,normalized growth,"S. cerevisiae deletion strains, locus YDL108W, strain KIN28, stronger effect = lower value",0.956 (inactive)
same,normalized growth,"S. cerevisiae deletion strains, locus YDL132W, strain cdc53, stronger effect = lower value",0.928 (inactive)
same,normalized growth,"S. cerevisiae deletion strains, locus YDL134C, strain PPH21, stronger effect = lower value",0.0516 (active)
same,normalized growth,"S. cerevisiae deletion strains, locus YDL214C, strain PRR2, stronger effect = lower value",0.95 (inactive)
same,normalized growth,"S. cerevisiae deletion strains, locus YDR052C, strain DBF4, stronger effect = lower value",0.972 (inactive)
same,normalized growth,"S. cerevisiae deletion strains, locus YDR054C, strain cdc34, stronger effect = lower value",0.93 (inactive)
same,normalized growth,[5],0.787 (active)
same,normalized growth,"S. cerevisiae deletion strains, locus YDR226W, strain ADK1, stronger effect = lower value",0.946 (inactive)
same,normalized growth,"S. cerevisiae deletion strains, locus YDR477W, strain SNF1, stronger effect = lower value",0.949 (inactive)
same,normalized growth,[6],0.216 (active)
same,normalized growth,"S. cerevisiae deletion strains, locus YER123W, strain YCK3, stronger effect = lower value",0.933 (inactive)
same,normalized growth,"S. cerevisiae deletion strains, locus YER133W, strain GLC7, stronger effect = lower value",0.953 (inactive)
same,normalized growth,"S. cerevisiae deletion strains, locus YFL009W, strain cdc4, stronger effect = lower value",0.944 (inactive)
same,normalized growth,"S. cerevisiae deletion strains, locus YFL029C, strain CAK1, stronger effect = lower value",0.958 (inactive)
same,normalized growth,"S. cerevisiae deletion strains, locus YFR003C, strain YPI1, stronger effect = lower value",0.957 (inactive)
same,normalized growth,"S. cerevisiae deletion strains, locus YFR019W, strain FAB1, stronger effect = lower value",0.957 (inactive)
same,normalized growth,"S. cerevisiae deletion strains, locus YFR028C, strain CDC14, stronger effect = lower value",0.947 (inactive)
same,normalized growth,"S. cerevisiae deletion strains, locus YGR040W, strain KSS1, stronger effect = lower value",0.946 (inactive)
same,normalized growth,"S. cerevisiae deletion strains, locus YGR052W, strain FMP48, stronger effect = lower value",1.01 (inactive)
same,normalized growth,[7],0.766 (active)
same,normalized growth,"S. cerevisiae deletion strains, locus YGR092W, strain DBF2, stronger effect = lower value",0.937 (inactive)
same,normalized growth,[8],0.0833 (active) and 0.84 (active)
same,normalized growth,"S. cerevisiae deletion strains, locus YHR079C, strain IRE1, stronger effect = lower value",0.93 (inactive)
same,normalized growth,"S. cerevisiae deletion strains, locus YHR082C, strain KSP1, stronger effect = lower value",0.964 (inactive)
same,normalized growth,[9],0.86 (active)
same,normalized growth,"S. cerevisiae deletion strains, locus YHR205W, strain SCH9, stronger effect = lower value",0.872 (inactive)
same,normalized growth,"S. cerevisiae deletion strains, locus YIL147C, strain SLN1, stronger effect = lower value",0.951 (inactive)
same,normalized growth,"S. cerevisiae deletion strains, locus YJL095W, strain BCK1, stronger effect = lower value",0.879 (inactive)
same,normalized growth,"S. cerevisiae deletion strains, locus YJL128C, strain PBS2, stronger effect = lower value",0.954 (inactive)
same,normalized growth,"S. cerevisiae deletion strains, locus YJL157C, strain FAR1, stronger effect = lower value",0.963 (inactive)
same,normalized growth,"S. cerevisiae deletion strains, locus YJL187C, strain SWE1, stronger effect = lower value",0.958 (inactive)
same,normalized growth,"S. cerevisiae deletion strains, locus YJR016C, strain ILV3, stronger effect = lower value",0.954 (inactive)
same,normalized growth,[10],0.812 (active)
same,normalized growth,"S. cerevisiae deletion strains, locus YJR066W, strain TOR1 (second series), stronger effect = lower value",0.989 (inactive)
same,normalized growth,"S. cerevisiae deletion strains, locus YJR066W, strain TOR1, stronger effect = lower value",0.957 (inactive)
same,normalized growth,[11],0.82 (active)
same,normalized growth,"S. cerevisiae deletion strains, locus YKL048C, strain ELM1, stronger effect = lower value",0.944 (inactive)
same,normalized growth,"S. cerevisiae deletion strains, locus YKL067W, strain YNK1, stronger effect = lower value",0.95 (inactive)
same,normalized growth,"S. cerevisiae deletion strains, locus YKL101W, strain HSL1, stronger effect = lower value",0.955 (inactive)
same,normalized growth,"S. cerevisiae deletion strains, locus YKL193C, strain SDS22, stronger effect = lower value",0.948 (inactive)
same,normalized growth,"S. cerevisiae deletion strains, locus YKL203C, strain TOR2, stronger effect = lower value",1 (inactive)
same,normalized growth,[12],0.172 (active)
same,normalized growth,[13],0.909 (active)
same,normalized growth,[14],0.0735 (active)
same,normalized growth,"S. cerevisiae deletion strains, locus YLR113W, strain HOG1, stronger effect = lower value",0.76 (active)
same,normalized growth,"S. cerevisiae deletion strains, locus YLR133W, strain CKI1, stronger effect = lower value",0.959 (inactive)
same,normalized growth,[15],0.111 (active)
same,normalized growth,"S. cerevisiae deletion strains, locus YLR403W, strain SFP1, stronger effect = lower value",0.967 (inactive)
same,normalized growth,"S. cerevisiae deletion strains, locus YML070W, strain DAK1, stronger effect = lower value",0.949 (inactive)
same,normalized growth,[16],0.493 (active)
same,normalized growth,"S. cerevisiae deletion strains, locus YMR001C, strain CDC5, stronger effect = lower value",0.946 (inactive)
same,normalized growth,"S. cerevisiae deletion strains, locus YMR205C, strain PFK2 (second series), stronger effect = lower value",0.965 (inactive)
same,normalized growth,[17],0.909 (active)
same,normalized growth,[18],0.853 (active)
same,normalized growth,"S. cerevisiae deletion strains, locus YMR277W, strain FCP1, stronger effect = lower value",0.957 (inactive)
same,normalized growth,[19],0.109 (active)
same,normalized growth,"S. cerevisiae deletion strains, locus YNL006W, strain LST8, stronger effect = lower value",0.959 (inactive)
same,normalized growth,"S. cerevisiae deletion strains, locus YNL020C, strain ARK1, stronger effect = lower value",0.948 (inactive)
same,normalized growth,[20],0.665 (active)
same,normalized growth,"S. cerevisiae deletion strains, locus YNL161W, strain CBK1, stronger effect = lower value",0.953 (inactive)
same,normalized growth,"S. cerevisiae deletion strains, locus YNL183C, strain NPR1, stronger effect = lower value",0.912 (inactive)
same,normalized growth,"S. cerevisiae deletion strains, locus YNL207W, strain RIO2, stronger effect = lower value",0.953 (inactive)
same,normalized growth,"S. cerevisiae deletion strains, locus YNL222W, strain SSU72, stronger effect = lower value",0.956 (inactive)
same,normalized growth,[21],0.0782 (active)
same,normalized growth,"S. cerevisiae deletion strains, locus YNL307C, strain MCK1 (second series), stronger effect = lower value",0.928 (inactive)
same,normalized growth,[22],0.925 (active)
same,normalized growth,[23],0.0728 (active)
same,normalized growth,[24],0.107 (active)
same,normalized growth,"S. cerevisiae deletion strains, locus YOL078W, strain AVO1, stronger effect = lower value",0.948 (inactive)
same,normalized growth,"S. cerevisiae deletion strains, locus YOL136C, strain PFK27, stronger effect = lower value",0.946 (inactive)
same,normalized growth,"S. cerevisiae deletion strains, locus YOR061W, strain CKA2, stronger effect = lower value",0.965 (inactive)
same,normalized growth,"S. cerevisiae deletion strains, locus YOR119C, strain RIO1, stronger effect = lower value",1.01 (inactive)
same,normalized growth,"S. cerevisiae deletion strains, locus YOR231W, strain MKK1, stronger effect = lower value",0.914 (inactive)
same,normalized growth,"S. cerevisiae deletion strains, locus YOR329C, strain SCD5, stronger effect = lower value",0.952 (inactive)
same,normalized growth,"S. cerevisiae deletion strains, locus YPL031C, strain PHO85, stronger effect = lower value",0.944 (inactive)
same,normalized growth,[25],0.618 (active)
same,normalized growth,"S. cerevisiae deletion strains, locus YPL153C, strain RAD53, stronger effect = lower value",0.954 (inactive)
same,normalized growth,"S. cerevisiae deletion strains, locus YPL204W, strain HRR25, stronger effect = lower value",0.943 (inactive)
same,normalized growth,"S. cerevisiae deletion strains, locus YPL209C, strain IPL1, stronger effect = lower value",0.953 (inactive)
same,normalized growth,[26],0.0682 (active)
same,normalized growth,"S. cerevisiae deletion strains, locus YPL256C, strain CLN2, stronger effect = lower value",0.825 (active)
same,normalized growth,"S. cerevisiae deletion strains, locus YPR025C, strain CCL1, stronger effect = lower value",0.943 (inactive)
same,normalized growth,"S. cerevisiae deletion strains, locus YPR106W, strain ISR1, stronger effect = lower value",0.951 (inactive)
same,normalized growth,"S. cerevisiae deletion strains, locus YPR111W, strain DBF20, stronger effect = lower value",0.931 (inactive)
same,normalized growth,[27],0.148 (active)
same,normalized growth,"S. cerevisiae deletion strains, strain NNK1, stronger effect = lower value",0.948 (inactive)
same,normalized growth,"S. cerevisiae deletion strains, strain TSCII, stronger effect = lower value",0.949 (inactive)
CCOC(=O)C1CCN(C(=S)Nc2ccccc2C(F)(F)F)CC1,normalized growth,[1],1 (inactive)
same,normalized growth,[2],1 (inactive)
same,normalized growth,[3],1.02 (inactive)
same,normalized growth,[4],1.01 (inactive)
same,normalized growth,[5],0.994 (inactive)
same,normalized growth,[6],0.998 (inactive)
same,normalized growth,[7],1.01 (inactive)
same,normalized growth,[8],0.99 (inactive)
same,normalized growth,[9],1.02 (inactive)
same,normalized growth,[10],1 (inactive)
same,normalized growth,[11],0.982 (inactive)
same,normalized growth,"S. cerevisiae deletion strains, locus YKL190W, strain CNB1, stronger effect = lower value",0.994 (inactive)
same,normalized growth,[12],0.866 (inactive)
same,normalized growth,[13],0.996 (inactive)
same,normalized growth,[14],0.983 (inactive)
same,normalized growth,[15],0.868 (inactive)
same,normalized growth,[16],1.08 (inactive)
same,normalized growth,[17],1 (inactive)
same,normalized growth,[18],1.01 (inactive)
same,normalized growth,[19],0.913 (inactive)
same,normalized growth,[20],1.01 (inactive)
same,normalized growth,[21],0.973 (inactive)
same,normalized growth,[22],1.01 (inactive)
same,normalized growth,[23],0.978 (inactive)
same,normalized growth,[24],1.04 (inactive)
same,normalized growth,[25],1.03 (inactive)
same,normalized growth,[26],1.01 (inactive)
same,normalized growth,[27],0.982 (inactive)
same,normalized growth,"S. cerevisiae strains, strain wild type, stronger effect = lower value",1.01 (inactive)
